Compound activity: PubChem BioAssay, The Scripps Research Institute Molecular Screening Center
Most compounds without a hit are left out; they make up all but 3.5% or so of the library.
TEAD-YAP block – TEAD-YAP interaction inhibition; HEK-TIYL cells, TEAD-Gal4/YAP UAS-luciferase luminescence; inhibition, % at 9.12 µM; 640,000 compounds, 1.4% hits; in the data active = inhibition above about 32%;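 also: 0% = median of test compound wells and 100% = reference inhibitor wells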
FBW7 act – human FBW7 E3 ligase activation, primary screen; AlphaScreen FBW7–phospho-cyclin E peptide binding, activator screen; normalized activity (activation), % at 26.1 µM; 650,000 compounds, 0.13% hits; Q969H0; in the data active = normalized activity above about 1.9%;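 also: purified mutant Fbw7 with reduced substrate affinity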
Target sequence (Q969H0 whole entry, looked up): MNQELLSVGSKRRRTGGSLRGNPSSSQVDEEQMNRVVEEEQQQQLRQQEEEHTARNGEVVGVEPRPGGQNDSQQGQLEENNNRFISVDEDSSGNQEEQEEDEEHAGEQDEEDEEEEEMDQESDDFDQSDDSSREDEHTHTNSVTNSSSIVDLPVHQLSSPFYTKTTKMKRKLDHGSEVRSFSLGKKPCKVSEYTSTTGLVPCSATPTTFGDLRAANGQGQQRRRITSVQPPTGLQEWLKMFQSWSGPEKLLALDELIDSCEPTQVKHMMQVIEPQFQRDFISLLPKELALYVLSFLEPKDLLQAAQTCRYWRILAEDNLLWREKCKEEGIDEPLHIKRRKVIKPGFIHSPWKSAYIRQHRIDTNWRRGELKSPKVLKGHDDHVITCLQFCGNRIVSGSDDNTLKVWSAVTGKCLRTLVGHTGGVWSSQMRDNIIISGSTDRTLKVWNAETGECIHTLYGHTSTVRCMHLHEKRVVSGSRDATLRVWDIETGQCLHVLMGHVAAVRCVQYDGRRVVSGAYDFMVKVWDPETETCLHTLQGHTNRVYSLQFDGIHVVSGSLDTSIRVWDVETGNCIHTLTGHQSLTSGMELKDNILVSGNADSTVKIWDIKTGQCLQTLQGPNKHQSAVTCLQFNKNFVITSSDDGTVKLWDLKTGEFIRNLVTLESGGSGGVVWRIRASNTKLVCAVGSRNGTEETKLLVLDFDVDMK
GPR151 ag – activates the human receptor GPR151; 650,000 compounds, 1% hits; PathHunter beta-arrestin GPR151 cells, luminescence; activation, % at 11.2 µM; AID 1508602; Q8TDV0; in the data active = activation above about 4.9%;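 also: 0% = median of compound wells and 100% = cells with positive control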
MITF inh – human MITF inhibition, primary screen; AlphaScreen MITF homodimerization, bead proximity signal; inhibition, % at 2.6 µM; 650,000 compounds, 0.91% hits; in the data active = inhibition above about 50%;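 also: 0% = vehicle wells with protein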
MITF inh conf – human MITF inhibition, confirmation; AID 1259372; inhibition, % at 2.6 µM; AlphaScreen MITF homodimerization, biotin/His-MITF beads; shares compounds with MITF inh; 4,700 compounds, 16% hits;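 active = inhibition above a cutoff derived from the DMSO control wells, cut at about 28% in these data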;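 also: 0% = MITF dimer wells with DMSO only; inhibitors lower the bead chemiluminescence by keeping MITF from dimerizing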
AlphaScreen DR – counter-screen: compounds optically interfering with AlphaScreen; 480 compounds, 6% hits; shares compounds with MITF inh; AlphaScreen optical interference counterscreen, cell-free; IC50, µM; call rule not given here
AS interf ctr – counter-screen: compounds optically interfering with AlphaScreen. shares compounds with MITF inh. LysRS AlphaScreen counterscreen, signal interference, triplicate. inhibition, % at 2.6 µM. 4,700 compounds, 7.6% hits. AID 1259376;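 active = inhibition above a cutoff derived from the DMSO control wells, cut at about 30% in these data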
Active calls of the source: *; x = no result shown.

SMILES	TEAD-YAP block	FBW7 act	GPR151 ag	MITF inh	MITF inh conf	AS interf ctr	others
Fc1ccc(C2CCN(Cc3ccncc3)CC2)cc1	16.5	-0.3	-0.2	59.5*	-0.4	12.7
CC(=O)Nc1ccc(Nc2nc(N3CCCC3CO)nc3c2ncn3-c2ccsc2)cc1 (stereo unspecified)	14.6	-0.4	-1.4	15.5	x	x
CCOc1ccc(NC(=O)C(=O)NCCCO)cc1	-11.1	1.1	-0.4	19.3	x	x
c1ccc(CN2CCN(C3CCCC3)CC2)cc1	15.4	-0.1	0.1	74.6*	-4.8	-10.1
O=C(Nc1cc([N+](=O)[O-])ccc1F)c1ccccc1	16.3	0.1	-1.1	10.4	x	x
COc1ccc(NC(=O)c2sc3nc4ccc(C)cc4cc3c2N)cc1OC	-5.9	0.0	-0.2	65.2*	7.0	21.3
O=C(COc1ccc(Cl)cc1)NNC(=O)c1ccc(=O)[nH]c1	-1.4	-0.2	-0.4	67.5*	-9.3	-6.9
Cc1cc(N=Cc2ccc([N+](=O)[O-])o2)ccc1S(=O)(=O)O	2.2	-0.3	0.4	57.8*	47.5*	-12.3	AlphaScreen DR=>6.48
COc1ccc(OC)c(CN2CCC(N3CCCC(C)C3)CC2)c1 (stereo unspecified)	1.2	-0.2	1.9	50.7*	-6.1	4.1
O=C(Nc1ccc(Oc2ccccc2)cc1)c1cnc(-c2cccs2)s1	-3.3	0.3	0.6	53.4*	22.5	-3.5
CN1C(=O)[C@H]2CN(C(=O)NC3CCCCC3)CCN2C(=O)[C@@H]1Cc1ccccc1	1.3	-0.3	1.1	74.3*	68.7*	-10.7	AlphaScreen DR=>6.48
CCSc1nnc2c(n1)OC(c1cccc(Br)c1)Nc1ccccc1-2 (stereo unspecified)	-18.2	-0.1	-1.6	10.5	x	x
C=CCc1cc(C)ccc1OCCCCN1CCOCC1	2.6	0.1	-1.8	55.8*	14.6	19.1
Cc1ccccc1-n1c(=S)sc2c(=O)n(-c3ccccc3F)c(SCc3cc(=O)n4cc(Cl)ccc4n3)nc21	9.2	0.1	0.2	16.6	x	x
CN1CCN(CCS(=O)(=O)OCC(F)(F)C(F)F)CC1	0.2	-0.1	2.4	77.1*	10.8	-2.5
COc1cc(OC)c(OC)cc1CN1CCN(Cc2cccc(C)c2)CC1	0.0	0.2	0.5	83.1*	-1.6	15.8
COc1ccc(C2C=C(c3ccc(F)cc3)Nc3ncnn32)cc1OC (stereo unspecified)	11.5	0.6	-0.3	13.7	x	x
O=C1Cc2cc(S(=O)(=O)Nc3ccccc3Cl)cc3c2N1CCC3	0.6	0.1	-1.3	9.2	x	x
CCc1ccc(CN2CCN(C3CCN(Cc4ccccc4)CC3)CC2)cc1	6.2	-0.2	-0.6	54.9*	-8.7	0.1
COCCOCCCN1CCC2(CC1)NC(=O)Cc1ccccc12	7.1	0.1	-0.6	11.7	x	x
CC[C@H](C)[C@@H]1NC(=O)[C@H]2CN(C(=O)NC3CCCCC3)CCN2C1=O	-0.4	-0.5	2.2	73.5*	69.9*	-10.8	AlphaScreen DR=>6.48
COc1ccc(C)cc1Nc1cnn(C23CC4CC(CC(C4)C2)C3)c(=O)c1Cl	10.2	-0.5	1.7	4.2	x	x
Cc1cc(C(=O)Nc2ccc(C(N)=O)cc2)ccc1[N+](=O)[O-]	6.4	0.3	-0.8	8.2	x	x
Cc1cc(OCCCCN2CCCC2)ccc1[N+](=O)[O-]	-3.3	0.1	-0.7	81.6*	24.2	1.4
FC(F)(F)c1ccc(-c2noc(-c3cc(-c4ccc(Cl)cc4)nc4ccccc34)n2)cc1	-10.1	0.6	0.7	55.7*	-11.4	-11.8
SMILES	TEAD-YAP block	FBW7 act	GPR151 ag	MITF inh	MITF inh conf	AS interf ctr	others
O=C(c1ccc2c(=O)n(CCc3ccccc3)c(SCc3cccc([N+](=O)[O-])c3)nc2c1)N1CCCC1	9.9	0.0	1.9	18.3	x	x
c1ccc(CN2CCN(Cc3ccc4c(c3)OCO4)CC2)nc1	-0.4	0.0	0.7	62.8*	-6.6	-1.0
COc1cc(NC(=O)c2ccc3nc(-c4ccccc4)sc3c2)cc(OC)c1OC	-1.1	0.2	1.9	67.6*	6.2	5.2
CN(CCO)c1nc(-c2ccccc2)c2cc(Br)ccc2n1	-3.9	0.0	-1.4	-16.5	x	x
COc1ccc(C2C(C#N)=C(N)OC3=C2C(=O)CC(C)(C)C3)c2ccccc12 (stereo unspecified)	4.5	0.1	-0.2	69.7*	8.2	11.8
COc1ccc2c(c1)c(-c1csc(N)n1)c(C)n2C	1.4	-0.1	-1.0	15.8	x	x
COc1ccc2ccccc2c1/C=C1/SC(=S)NC1=O	2.4	0.0	-0.7	0.9	x	x
CCN1CCN(CCCOc2ccc3c(c2)CCC3)CC1	6.3	0.1	0.1	61.2*	4.5	4.8
c1cn2cc(Cc3nnc4n3CCC4)nc2s1	13.6	-1.0	0.2	79.7*	13.4	26.7
N#Cc1c(NC(=O)c2cccc(S(=O)(=O)N3CCCCC3)c2)sc2c1CCCC2	12.2	-0.1	0.0	2.0	x	x
COc1ccc(C2C(C(C)=O)=C(O)C(=O)N2CCO)c(OC)c1 (stereo unspecified)	-1.8	-0.1	0.1	-7.0	x	x
O=C(NCCCNCCCNC(=O)c1ccc(/C=N/O)nc1)c1ccc(/C=N/O)nc1	-3.2	-0.7	1.4	68.7*	49.0*	100.3*
CSc1ncnc2c1ncn2CC(=O)Nc1ccc(C)c(C)c1	0.6	0.0	2.0	-6.2	x	x
O=C(COc1ccccc1)Nc1ccc2c(c1)CCCN2C(=O)c1cccs1	-2.9	0.6	-2.3	-0.6	x	x
COc1ncc(-c2cnc3ccc(NC4CCOCC4)nn23)c(OC)n1	-17.2	0.1	0.6	68.5*	11.7	25.9
CC(=O)NC1=C(N(C)C)C(=O)c2ccccc2C1=O	-4.6	-0.1	0.0	-3.9	x	x
CCCN1CCC(N2CCN(S(C)(=O)=O)CC2)CC1	-2.6	0.0	-0.8	68.0*	1.8	15.9
CS(=O)(=O)N1CCC(N2CCN(Cc3ccccc3)CC2)CC1	-3.3	0.0	1.1	54.0*	7.1	19.9
COc1ccccc1-n1nc(C(=O)Nc2cc(OC)c(OC)c(OC)c2)c2ccccc2c1=O	32.1*	0.1	-0.4	0.2	x	x
NC(C(=O)Nc1ccc(-c2ccnc3[nH]ccc23)cc1)c1ccc(Cl)cc1 (stereo unspecified)	8.5	0.1	0.0	11.4	x	x
CCOC(=O)CCCCC(=O)c1[nH]c(=O)n(C)c1C	0.5	-2.2	1.2	105.8*	94.9*	79.8*
COc1ccc(-c2c(C)oc3cc(O)ccc3c2=O)cc1	1.0	-0.2	1.4	-4.3	x	x
O=C(N/N=C\c1c(O)ccc2ccccc12)c1cncc(Br)c1	9.1	-0.6	-0.6	-1.2	x	x
COC(=O)C1=CN(C)C=C(C(=O)OC)C1c1ccc(OCc2ccccc2)c(OC)c1	-18.5	-0.1	2.5	-4.9	x	x
COc1ccc2ccccc2c1CN1CCN(C(=O)c2ccncc2)CC1	-11.0	0.0	-0.8	64.6*	-4.8	-3.9
O=C(N/N=C/c1ccc(C(F)(F)F)cc1)c1ccc(O)cc1O	-13.9	-0.1	-1.6	68.9*	6.6	25.0
CC(=O)N(C)c1ccc(OCC(O)CN2CCN(Cc3ccccc3)CC2)cc1 (stereo unspecified)	-7.2	0.0	1.0	82.1*	8.1	18.2
